Laboratory results: PubChem BioAssay (NCI)
This is part of a sample that, as a whole, favours compounds with a hit. Of some 79,000 tested, about 15% had one in any assay. The source made the active and inactive calls. Rule as the data show it: active = growth inhibition above about 70%; inactive = the rest.

Experiments:
[1] = NCI Yeast Anticancer Drug Screen. Data for the rad50 strain (AID 155);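 also: 0% = growth of vehicle-only cultures of the same strain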; conditions: S. cerevisiae rad50 strain growth inhibition; at 50.0 µM; active compounds read high
Procedure, shortened: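 Compounds were tested on a yeast strain with an engineered DNA damage repair alteration; the reported value is growth inhibition normalised to vehicle treatment.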

[2] = NCI Yeast Anticancer Drug Screen. Data for the mec2-1 strain (AID 157); conditions: S. cerevisiae mec2-1 strain, at 50.0 µM, active compounds read high
Procedure, shortened: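 Cells of the genetically defined mec2-1 yeast strain are incubated with test compound. Inhibition of growth is calculated against vehicle-treated controls.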

[3] = NCI Yeast Anticancer Drug Screen. Data for the sgs1 mgt1 strain (AID 161);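 also: 0% = growth of cultures given vehicle only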; conditions: S. cerevisiae sgs1 mgt1 strain, at 50.0 µM, active compounds read high
Procedure, shortened: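 Mutant yeast exposed to compound; growth scored against vehicle-only wells.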

[4] = NCI Yeast Anticancer Drug Screen. Data for the cln2 rad14 strain (AID 165);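 also: 0% = growth equal to vehicle treated cultures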; conditions: S. cerevisiae cln2 rad14 strain, at 50.0 µM, active compounds read high
Procedure, shortened: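 The screen exposed genetically defined yeast (cln2 rad14) to test compounds and scored growth inhibition relative to vehicle-treated controls.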

[5] = NCI Yeast Anticancer Drug Screen. Data for the bub3 strain (AID 167); conditions: S. cerevisiae bub3 mutant strain, at 50.0 µM, active compounds read high
Procedure, shortened: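 Growth of a checkpoint-deficient yeast mutant is measured after compound exposure. Values represent inhibition relative to vehicle.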

[6] = NCI Yeast Anticancer Drug Screen. Data for the mlh1 rad18 strain (AID 175); conditions: S. cerevisiae mlh1 rad18 strain growth inhibition; at 50.0 µM; active compounds read high
Procedure, shortened: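 Compound-treated yeast growth, normalised to vehicle controls. Strain bears defined DNA repair mutations.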

Measured: growth inhibition

C[N+]1([O-])C2CCC1CC(O)C2 (configuration not stated)
inactive: [1] 4.1% | [2] 7.55% | [3] 1.45% | [4] 16.2% | [5] -2.5% | [6] 17.4%

CS/C([S-])=N/N=C\c1ccccn1.CS/C([S-])=N/N=C\c1ccccn1.[Ni+2]
inactive: [1] 14.7% | [2] -6.75% | [3] 17.2% | [4] -35.4% | [5] 2.45% | [6] -0.45%

CN(C)C(=O)O/N=C(\c1ccccc1)C(F)(F)F
inactive: [1] 35.7% | [2] -0.15% | [3] 20.5% | [4] 15.4% | [5] 20.7% | [6] 30.6%

CCN(CC)CCc1ccncc1
inactive: [1] 12.6% | [2] 10.1% | [3] 6.65% | [4] 30% | [5] -5.05% | [6] 9.65%

CC(CO)([N+](=O)[O-])[N+](=O)[O-]
inactive: [1] 7.45% | [2] 4.75% | [3] -0.05% | [4] -0.1% | [5] 4.8% | [6] 7.35%

CC(Cl)CN(CC(C)Cl)c1ccc2c(c1)Cc1cc([N+](=O)[O-])ccc1-2 (configuration not stated)
inactive: [1] 10.3% | [2] 5.7% | [3] 33.7% | [4] 25.9% | [5] 4.5% | [6] 12.7%

O=C(CC(=O)C(F)(F)F)c1ccco1.[Co]
inactive: [1] -16.5% | [2] -17.2% | [3] -16.5% | [4] -10.5% | [5] -7.8% | [6] 3.55%

N#CCC#N
inactive: [1] -3.7% | [2] -3.95% | [3] 16.3% | [4] -3.1% | [5] 2.75% | [6] -1%

CCOC(=O)C(Br)CBr (configuration not stated)
inactive: [1] 6.35% | [2] -17.9% | [3] 4.85% | [4] -2.3% | [5] -16.1% | [6] 23.1%

O=C(COc1cccc(Cl)c1)Nc1cccc(NC(=O)c2ccc(S(=O)(=O)F)cc2)c1
inactive: [1] 2.75% | [2] 5.95% | [3] -6.85% | [4] -17.2% | [5] -5.75% | [6] 9.2%

CN1CCC2(CC1)C(C#N)C(=O)NC(=O)C2C#N (configuration not stated)
inactive: [1] 19.8% | [2] 3% | [3] 11.7% | [4] 22.9% | [5] 9.05% | [6] 7.75%

CCCCCCNC(=O)CBr
inactive: [1] 34.6% | [2] 4.55% | [3] 14.6% | [4] 3.4% | [5] 16.8% | [6] 30%

CN(C)C1CCNCC1
inactive: [1] 19.7% | [2] 5.2% | [3] 17% | [4] 4.75% | [5] 4.6% | [6] -1.5%

COC12c3ccccc3-c3ccccc3C1[C@@H](C(=O)O)[C@H]2C(=O)O (some centres not stated)
inactive: [1] 11.2% | [2] 1.6% | [3] -11.6% | [4] -14% | [5] -24.4% | [6] -10.3%

CCOC(=O)/C=C/CP(=O)(OCC)OCC
inactive: [1] 7.9% | [2] -11.5% | [3] 15.2% | [4] 11.3% | [5] 9.55% | [6] 18.2%

CN(C)c1ccccc1
inactive: [1] 0.35% | [2] 42.1% | [3] 5.35% | [4] -7.4% | [5] 3.1% | [6] 2.65%

COP(=O)(OC)C(O)C(Br)(Br)Br (configuration not stated)
inactive: [1] 28.6% | [2] 23.1% | [3] 45.2% | [4] 34.8% | [5] 11.7% | [6] 23.8%

C=C(CC(=O)O)C(=O)O
inactive: [1] -2.25% | [2] 2.8% | [3] -3.85% | [4] 6.2% | [5] 6.05% | [6] 4.9%

Cc1ccc(NC(=O)CCc2ccc(N3C(N)=NC(N)=NC3(C)C)cc2Cl)cc1S(=O)(=O)F
active: [2] 72.3%
inactive: [1] 54.6% | [3] 64.2% | [4] -5.25% | [5] -25.9% | [6] 15%

O=C(O)CCCC(=O)CCCC(=O)O
inactive: [1] 0.3% | [2] 4.35% | [3] 22.9% | [4] 7.45% | [5] 24.6% | [6] 21.4%

CN(C)/N=C/c1c[nH]c2ccccc12
inactive: [1] -13.9% | [2] -13.8% | [3] -20.1% | [4] 0.5% | [5] -17.7% | [6] -8.4%

CCC(CC)CNC(=O)C(Cl)Cl
inactive: [1] -2.25% | [2] -9.8% | [3] 18.6% | [4] -18.1% | [5] -3.4% | [6] -1%

COc1ccc(C)cc1C(=O)C[n+]1ccc2ccccc2c1
inactive: [1] -10.4% | [2] -0.8% | [3] -25.1% | [4] -21.4% | [5] -6.5% | [6] 0.15%

c1cc2[se][se]c3c4cccc5[se][se]c(c(c1)c23)c54
inactive: [1] 1.05% | [2] -8.7% | [3] -26.8% | [4] -3.95% | [5] -1.8% | [6] -31.1%

COc1cc(N=Nc2ccc([N+](=O)[O-])cc2)ccc1N(CCCl)CCCl
inactive: [1] -8.55% | [2] -13.2% | [3] -16.9% | [4] 11.2% | [5] -10.6% | [6] 12.8%

CCCCCCCCCCOC(=O)c1ccccc1C(=O)OCCCCCCCCCC
inactive: [1] -22% | [2] -23.9% | [3] -13.8% | [4] 17.3% | [5] -11.2% | [6] -24.6%

COC(=O)C1c2cc(OC)c(OC)cc2C(=O)N2CCc3cc4c(cc3C12)OCO4 (configuration not stated)
inactive: [1] 15.8% | [2] -14.8% | [3] 0.65% | [4] 12.1% | [5] -3.3% | [6] 9.2%

N.N.NC(CS)C(=O)[O-].NC(CS)C(=O)[O-].[Pt+4] (configuration not stated)
inactive: [1] 15% | [2] -4% | [3] 3.25% | [4] -21.6% | [5] -12.8% | [6] 15.4%

CC(=O)Cc1ccc(C)cc1
inactive: [1] -40.4% | [2] -41.8% | [3] -29.5% | [4] 7.3% | [5] -44.5% | [6] -20.3%

[CH3][Sn]([Cl])([Cl])[c]1ccccc1
inactive: [1] -22.9% | [2] 2.05% | [3] 8.7% | [4] -18.5% | [5] -12.8% | [6] 1.6%

COC1CC2C=CC3C4OC2(/C(C)=C/C(C)C(C(C)O)OC1=O)C3C(O)C(C)C4OC(=O)c1ccc[nH]1 (configuration not stated)
inactive: [1] 14.7% | [2] 6.35% | [3] 13.3% | [4] 10.7% | [5] -2.85% | [6] 14.1%

COc1cc2c(c(OC)c1OC)CC1c3c(cc4c(c3-2)OCO4)CCN1C (configuration not stated)
inactive: [1] -5.85% | [2] -31.5% | [3] -18.1% | [4] 13.7% | [5] 2.1% | [6] -17.3%

O=C(Nc1cccc(S(=O)(=O)F)c1)/C(=C/c1ccc([N+](=O)[O-])cc1)c1ccccc1
active: [1] 88.5% | [2] 86% | [3] 86.7% | [4] 79.2% | [5] 81.2% | [6] 88.2%

CCCC(OP(=S)(OCC)OCC)c1ccc(Cl)cc1 (configuration not stated)
inactive: [1] -22.5% | [2] -1.5% | [3] 2.9% | [4] -32.3% | [5] 39% | [6] -1.15%

O=Cc1ccccc1O.[Zn+2]
inactive: [1] 9.25% | [2] 6.2% | [3] 2.8% | [4] 3.6% | [5] 0.75% | [6] 1.6%

CN(CCC(=O)O)C1=Nc2ccc(Cl)cc2C(c2ccccc2)=[N+]([O-])C1
inactive: [1] 1.75% | [2] 6.15% | [3] -14.2% | [4] -1.4% | [5] 16.2% | [6] 6.85%

O=C(O)/C=C/c1ccc(S(=O)(=O)F)cc1
inactive: [1] 36.4% | [2] -16% | [3] 16.6% | [4] 15.9% | [5] 34% | [6] 20.6%

NC(Cc1ccc2c(c1)OCO2)c1ccccc1 (configuration not stated)
inactive: [1] -0.1% | [2] 9.05% | [3] 3.25% | [4] -27.3% | [5] 0.45% | [6] 4.45%

CC(C)CC1C(=O)NCCC(NC(=O)C(N)Cc2ccc(O)cc2)C(=O)NC(Cc2ccccc2)C(=O)NC(Cc2ccccc2)NC1=O (configuration not stated)
inactive: [1] -1.2% | [2] -14.2% | [3] -23.9% | [4] 3.9% | [5] -10.8% | [6] -28.1%

CC(=O)CC(C)=O.CC(=O)CC(C)=O.CC(=O)CC(C)=O.CC(=O)CC(C)=O.[Zr]
inactive: [1] 7.2% | [2] 28.6% | [3] 10.4% | [4] 29.6% | [5] 38.6% | [6] 30.1%

[Cl][Rh]([Cl])([Cl])[Cl].[NH-]CC[NH-]
inactive: [1] 17.2% | [2] 15% | [3] 15.7% | [4] -17.4% | [5] -9.95% | [6] 8.55%

CC(=O)Nc1cc(Cl)c([N+](=O)[O-])cc1C
inactive: [1] -14.9% | [2] -4.15% | [3] -12.4% | [4] -79.1% | [5] 0.75% | [6] 11.6%
